Assay results from PubChem BioAssay (EPA / NIEHS).
Records with an inconclusive call do not appear. Calls of active or inactive are those of the source. How the source made its calls, unless noted: active means hit-call score of the fitted dose curve at least 0.9, where 1 is the maximum; inactive means score below 0.9.

Key:
[1] = read-out: succinate dehydrogenase complex iron sulfur subunit B (SDHB), SDHB (gene 6390); assay: LTEA_HepaRG_SDHB: Life Technologies and Expression Analysis (LTEA) Assay for succinate dehydrogenase complex iron sulfur subunit B (SDHB) using HepaRG (AID 2283528); conditions: mRNA level, 48 h; actives raise or lower the signal
In short: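 A human HepaRG culture in serum-free induction medium received test chemicals for 48 h over an eight-point range capped at 100 uM. SDHB expression change was quantified by qRT-PCR.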

[2] = read-out: solute carrier (SLCO1B1), SLCO1B1 (gene 10599); assay: LTEA_HepaRG_SLCO1B1: Life Technologies and Expression Analysis (LTEA) Assay for solute carrier (SLCO1B1) using HepaRG (AID 2283530); conditions: mRNA level, 48 h; actives raise or lower the signal
In short: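 Human HepaRG cultures treated for 48 h with an eight-concentration half-log series topping at 100 uM; SLCO1B1 measured by qRT-PCR and fitted bidirectionally relative to DMSO.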

[3] = read-out: sulfotransferase 2A1 (SULT2A1), SULT2A1 (gene 6822); assay: LTEA_HepaRG_SULT2A1: Life Technologies and Expression Analysis (LTEA) Assay for sulfotransferase 2A1 (SULT2A1) using HepaRG (AID 2283531); conditions: mRNA level, 48 h; actives raise or lower the signal
In short: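 Gene-expression endpoint in a human liver cell line: SULT2A1 mRNA change after 48 h chemical treatment, curves fitted in both directions relative to 0.5% DMSO vehicle. Concentrations spanned eight half-log steps from 100 uM.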

[4] = read-out: Transforming Growth Factor (TGFA), TGFA (gene 7039); assay: LTEA_HepaRG_TGFA: Life Technologies and Expression Analysis (LTEA) Assay for Transforming Growth Factor (TGFA) using HepaRG (AID 2283532); conditions: mRNA level, 48 h; actives raise or lower the signal
In short: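 qRT-PCR read-out of TGFA transcript, normalized to three housekeeping genes, fitted bidirectionally against 0.5% DMSO baseline. Human HepaRG cultures received chemicals for 48 h at eight half-log concentrations, top 100 uM.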

TIMP1, TIMP1 (gene 7076) = assay: LTEA_HepaRG_TIMP1: Life Technologies and Expression Analysis (LTEA) Assay for TIMP1 using HepaRG (AID 2283534); conditions: mRNA level, 48 h; actives raise or lower the signal
In short: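 TIMP1 induction or repression in HepaRG cells after 48 h chemical exposure (eight concentrations, highest 100 uM), assessed by normalized qRT-PCR with bidirectional fitting to DMSO controls.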

[5] = read-out: Tumor necrosis factor receptor 1 (TNFRSF1A), TNFRSF1A (gene 7132); assay: LTEA_HepaRG_TNFRSF1A: Life Technologies and Expression Analysis (LTEA) Assay for Tumor necrosis factor receptor 1 (TNFRSF1A) using HepaRG (AID 2283535); conditions: mRNA level, 48 h; actives raise or lower the signal
In short: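 Assay uses 48 h chemical treatment of differentiated HepaRG monolayers, tested in duplicate at eight concentrations from 100 uM downward in 0.5% DMSO. mRNA is normalized to ACTB, GAPDH and POLR2A, with induction or suppression fitted relative to vehicle.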

[6] = read-out: Thyroid Hormone Responsive (THRSP), THRSP (gene 7069); assay: LTEA_HepaRG_THRSP: Life Technologies and Expression Analysis (LTEA) Assay for Thyroid Hormone Responsive (THRSP) using HepaRG (AID 2283536); conditions: mRNA level, 48 h; actives raise or lower the signal
In short: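 qRT-PCR read-out (Fluidigm TaqMan), housekeeping-normalized (ACTB/GAPDH/POLR2A). HepaRG, 48 h chemical exposure, 8-pt half-log series from 100 uM in 0.5% DMSO, duplicates. Bidirectional curve fit vs 0.5% DMSO baseline.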

[7] = read-out: Cellular tumor antigen p53 (Homo sapiens) (UniProt P04637); assay: LTEA_HepaRG_TP53: Life Technologies and Expression Analysis (LTEA) Assay for Tumor Protein P53 (TP53) using HepaRG (AID 2283537); conditions: mRNA level, 48 h; actives raise or lower the signal
In short: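 Gain or loss of TP53 mRNA signal is scored relative to 0.5% DMSO after 48 h chemical treatment of HepaRG liver cells, tested in duplicate at eight half-log concentrations up to 100 uM.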

[8] = read-out: UDP glucuronosyltransferase (UGT1A1), UGT1A1 (gene 54658); assay: LTEA_HepaRG_UGT1A1: Life Technologies and Expression Analysis (LTEA) Assay for UDP glucuronosyltransferase (UGT1A1) using HepaRG (AID 2283538); conditions: mRNA level, 48 h; actives raise or lower the signal
In short: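 mRNA induction or loss of UGT1A1, by TaqMan qRT-PCR, in duplicate HepaRG wells after 48 h exposure to half-log dilutions topping at 100 uM; DMSO (0.5%) served as baseline.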

[9] = read-out: UDP glucuronosyltransferase (UGT1A6), UGT1A6 (gene 54578); assay: LTEA_HepaRG_UGT1A6: Life Technologies and Expression Analysis (LTEA) Assay for UDP glucuronosyltransferase (UGT1A6) using HepaRG (AID 2283539); conditions: mRNA level, 48 h; actives raise or lower the signal
In short: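 Measures mRNA change in HepaRG hepatic cells exposed 48 h to chemicals (eight-point, maximum 100 uM, 0.5% DMSO vehicle) in serum-free induction medium. Expression normalized to endogenous controls; DMSO served as negative control and baseline.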

[10] = read-out: X-box binding protein 1 (XBP1), XBP1 (gene 7494); assay: LTEA_HepaRG_XBP1: Life Technologies and Expression Analysis (LTEA) Assay for X-box binding protein 1 (XBP1) using HepaRG (AID 2283540); conditions: mRNA level, 48 h; actives raise or lower the signal
In short: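 Eight concentrations (half-log, highest 100 uM, 0.5% DMSO) tested in duplicate on HepaRG cells over 48 h in serum-free induction medium; qRT-PCR of XBP1 normalised to ACTB, GAPDH, POLR2A.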

[11] = LTEA_HepaRG_LDH_cytotoxicity: Cytotoxicity Assessment in the Life Technologies and Expression Analysis (LTEA) Assay (AID 2283563; active means hit-call score of the fitted dose curve at least 0.9, where 1 is the maximum;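 on AC50: LDH activity released into spent culture medium as a marker of cell death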)
In short: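 Spent-medium LDH after 48 h chemical exposure of HepaRG cells in serum-free induction medium; eight concentrations, half-log dilutions from 100 uM, duplicate wells, fitted upward relative to 0.5% DMSO.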

[12] = TOX21_p53_BLA_p2_viability: Viability Assessment in the Tox21 HCT-116 p53 Agonism Beta-lactamase Assay, Phase 2 (AID 2283591; active means hit-call score of the fitted dose curve at least 0.9, where 1 is the maximum;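 further: compound exposure lasted 16 h at 37 °C; actives lower the ATP signal meaning cytotoxicity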)
In short: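 HCT116 p53-bla cells, 4000/well, dosed after 5 h plating (217-fold dilution of DMSO stocks) and incubated 16 h at 37C. Viability taken as cellular ATP by CellTiter-Glo luminescence after 30 min RT; signal loss marks cytotoxicity.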

[13] = biological target: Cellular tumor antigen p53 (Homo sapiens) (UniProt P04637); assay: TOX21_p53_BLA_p2_ratio: Tox21 HCT-116 p53 Agonism Beta-lactamase Assay, Ratio, Phase 2 (AID 2283592; active means hit-call score of the fitted dose curve at least 0.9, where 1 is the maximum)
Cellular tumor antigen p53 (Homo sapiens), sequence (P04637 whole entry, looked up): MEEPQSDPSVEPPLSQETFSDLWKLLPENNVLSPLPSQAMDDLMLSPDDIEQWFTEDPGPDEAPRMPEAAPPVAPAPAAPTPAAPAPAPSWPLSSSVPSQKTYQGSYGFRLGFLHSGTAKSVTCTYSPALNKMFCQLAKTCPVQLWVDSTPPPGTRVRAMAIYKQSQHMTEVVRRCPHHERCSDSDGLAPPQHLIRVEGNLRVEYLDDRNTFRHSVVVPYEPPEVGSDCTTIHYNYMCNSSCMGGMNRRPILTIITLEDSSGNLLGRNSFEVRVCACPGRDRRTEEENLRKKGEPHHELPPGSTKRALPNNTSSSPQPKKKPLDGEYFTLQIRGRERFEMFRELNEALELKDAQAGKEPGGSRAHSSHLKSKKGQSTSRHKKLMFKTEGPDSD
In short: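 DMSO-normalized, positive-direction endpoint derived from the 460 nm/530 nm FRET ratio in HCT116 p53 beta-lactamase reporter cells exposed 16 h at 37C and loaded with CCF4-AM for 2 h.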

[14] = TOX21_p53_BLA_p3_viability: Viability Assessment in the Tox21 HCT-116 p53 Agonism Beta-lactamase Assay, Phase 3 (AID 2283593; active means hit-call score of the fitted dose curve at least 0.9, where 1 is the maximum;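 further: cells exposed to compound for 16 h before reading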)
In short: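 HCT116 cells, 4000/well, dosed 5 h after plating by pin transfer (217-fold dilution from DMSO stock) and incubated 16 h at 37C, 5% CO2. Viability read as ATP luminescence with CellTiter-Glo after 30 min at room temperature.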

[15] = TOX21_p53_BLA_p4_viability: Viability Assessment in the Tox21 HCT-116 p53 Agonism Beta-lactamase Assay, Phase 4 (AID 2283597; active means hit-call score of the fitted dose curve at least 0.9, where 1 is the maximum;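 further: hits lower the luminescence signal meaning cytotoxicity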)
In short: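 In this multiplexed secondary endpoint, HCT116 cells (4000 per well, compound at 5 h, 16 h treatment) received CellTiter-Glo after the beta-lactamase read. Luminescence after 30 min RT reflects ATP, and falling signal marks cytotoxicity.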

[16] = ATG_XTT_Cytotoxicity: Cytotoxicity Assessment in the Attagene TRANS-FACTORIAL HepG2 Assay (AID 2283584; active means hit-call score of the fitted dose curve at least 0.9, where 1 is the maximum)
In short: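 24 h chemical exposure of reporter-transfected HepG2; XTT signal loss vs DMSO indicates cytotoxicity.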

[17] = biological target: Cellular tumor antigen p53 (Homo sapiens) (UniProt P04637); assay: TOX21_p53_BLA_p3_ratio: Tox21 HCT-116 p53 Agonism Beta-lactamase Assay, Ratio, Phase 3 (AID 2283596; active means hit-call score of the fitted dose curve at least 0.9, where 1 is the maximum)
In short: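 Cells were seeded at 4000/well, rested 5 h at 37C, then dosed with DMSO compound solutions (217-fold dilution) for 16 h. CCF4-AM substrate was loaded for 2 h at room temperature, and the 460/530 nm emission ratio was fitted for gain of signal versus DMSO.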

## CN1CCN(c2ccccc2/C=C2\SCCN(c3ccc(Cl)c(Cl)c3)C2=O)CC1
[1]
  outcome: inactive
[2]
  outcome: inactive
[3]
  AC50: 93.2 µM (active)
[4]
  AC50: 96.2 µM (active)
TIMP1, TIMP1 (gene 7076)
  outcome: inactive
[5]
  AC50: 95.5 µM (active)
[6]
  outcome: inactive
[7]
  outcome: inactive
[8]
  AC50: 50 µM (active)
[9]
  outcome: inactive
[10]
  outcome: inactive
[11]
  AC50: 69.7 µM (active)
[12]
  outcome: inactive
[13]
  outcome: inactive
[14]
  AC50: 77.6 µM (active)
[15]
  outcome: inactive

## CC(C)(C)c1cc(C(C)(C)C)c(O)c(C(C)(C)C)c1
[1]
  outcome: inactive
[2]
  outcome: inactive
[3]
  outcome: inactive
[4]
  outcome: inactive
TIMP1, TIMP1 (gene 7076)
  outcome: inactive
[5]
  outcome: inactive
[6]
  AC50: 17.9 µM (active)
[7]
  outcome: inactive
[8]
  AC50: 13.9 µM (active)
[9]
  AC50: 14.5 µM (active)
[10]
  outcome: inactive
[11]
  outcome: inactive
[12]
  outcome: inactive
[13]
  outcome: inactive
[14]
  outcome: inactive
[15]
  outcome: inactive

## OC1CCC(C2CCCCC2)CC1 (stereo unspecified)
[1]
  outcome: inactive
[2]
  outcome: inactive
[3]
  outcome: inactive
[4]
  outcome: inactive
TIMP1, TIMP1 (gene 7076)
  outcome: inactive
[5]
  outcome: inactive
[6]
  outcome: inactive
[7]
  outcome: inactive
[8]
  outcome: inactive
[9]
  outcome: inactive
[10]
  outcome: inactive
[11]
  outcome: inactive
[16]
  outcome: inactive
[12]
  outcome: inactive
[13]
  outcome: inactive
[14]
  outcome: inactive
[17]
  outcome: inactive

## O=c1c(-c2ccc(O)cc2)coc2cc(O)ccc12
[1]
  outcome: inactive
[2]
  outcome: inactive
[3]
  outcome: inactive
[4]
  outcome: inactive
TIMP1, TIMP1 (gene 7076)
  outcome: inactive
[5]
  outcome: inactive
[6]
  outcome: inactive
[7]
  outcome: inactive
[8]
  outcome: inactive
[9]
  outcome: inactive
[10]
  outcome: inactive
[11]
  outcome: inactive
[16]
  outcome: inactive
[12]
  outcome: inactive
[13]
  outcome: inactive
[14]
  outcome: inactive
[15]
  outcome: inactive
